Measured values as given in PubChem BioAssay (EPA / NIEHS).
Where “and” joins values, the source holds several entries; their conditions need not be identical. Equal values may be shown once. Some structures have more than one record in an assay (separate samples or runs), and their calls can disagree. Calls of active or inactive are those of the source. How the source made its calls: active means hit-call score of the fitted dose curve at least 0.9, where 1 is the maximum; inactive means score below 0.9.

Columns and labels:
[1] = read-out: Interferon-gamma inducible Protein 10 (IP10), CXCL10 (gene 3627); experiment: BSK_hDFCGF_IP10: BioMAP Diversity Plus: hDFCGF Assay for Interferon-gamma inducible Protein 10 (IP10) Biomarker Activity (AID 2283053); conditions: primary human foreskin fibroblasts; actives raise or lower the signal
How it was run: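 Human foreskin fibroblast primary cells (hDFCGF system) were dosed with chemical and assayed at 24 h; IP-10 measured by ELISA. Activity fitted bidirectionally relative to DMSO negative control as baseline.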

[2] = read-out: Urokinase-type plasminogen activator receptor (uPAR), PLAUR (gene 5329); experiment: BSK_CASM3C_uPAR: BioMAP Diversity Plus: CASM3C Assay for Urokinase-type plasminogen activator receptor (uPAR) Biomarker Activity (AID 2283054); conditions: primary human coronary artery smooth muscle cells; actives raise or lower the signal;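 further: cell-surface uPAR protein level quantified by ELISA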
[3] = read-out: Vascular cell adhesion molecule 1 (VCAM1), VCAM1 (gene 7412); experiment: BSK_CASM3C_VCAM1: BioMAP Diversity Plus: CASM3C Assay for Vascular cell adhesion molecule 1 (VCAM1) Biomarker Activity (AID 2283055); conditions: primary human coronary artery smooth muscle cells; actives raise or lower the signal;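 further: VCAM-1 protein level quantified by ELISA on the cells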
[4] = read-out: Collagen III, COL3A1 (gene 1281); experiment: BSK_hDFCGF_CollagenIII: BioMAP Diversity Plus: hDFCGF Assay for Collagen III Biomarker Activity (AID 2283056); conditions: primary human foreskin fibroblasts; actives raise or lower the signal
How it was run: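 Response relative to DMSO, fitted in both directions, reflects ELISA-measured collagen III in human primary skin fibroblasts 24 h after compound addition.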

[5] = read-out: Epidermal growth factor receptor (EGFR), EGFR (gene 1956); experiment: BSK_hDFCGF_EGFR: BioMAP Diversity Plus: hDFCGF Assay for Epidermal growth factor receptor (EGFR) Biomarker Activity (AID 2283057); conditions: primary human foreskin fibroblasts; actives raise or lower the signal
How it was run: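 Primary human foreskin fibroblasts were exposed to compound for 24 h, after which cell-surface EGFR was quantified by ELISA. Activity was fitted bidirectionally against the DMSO negative control as baseline.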

[6] = read-out: Interleukin-8 (IL8), CXCL8 (gene 3576); experiment: BSK_hDFCGF_IL8: BioMAP Diversity Plus: hDFCGF Assay for Interleukin-8 (IL8) Biomarker Activity (AID 2283058); conditions: primary human foreskin fibroblasts; actives raise or lower the signal
How it was run: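 Fibroblast monolayers (human foreskin, hDFCGF) received test chemical for 24 h before ELISA detection of IL-8; either increases or decreases relative to DMSO count as activity.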

[7] = read-out: Macrophage colony-stimulating factor (MCSF), CSF1 (gene 1435); experiment: BSK_hDFCGF_MCSF: BioMAP Diversity Plus: hDFCGF Assay for Macrophage colony-stimulating factor (MCSF) Biomarker Activity (AID 2283060); conditions: primary human foreskin fibroblasts; actives raise or lower the signal
How it was run: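 fibroblasts (human foreskin, primary), 24 h post-dose; M-CSF by ELISA; bidirectional fit, DMSO = baseline.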

[8] = BSK_hDFCGF_SRB: Viability Assessment in the BioMAP Diversity Plus: hDFCGF Assay (AID 2283061); conditions: primary human foreskin fibroblasts;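 further: cells exposed to compound for 24 h before the read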
How it was run: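 SRB-based viability read on primary human skin fibroblasts at 24 h: TCA fixation, 0.1% dye, 560 nm. Gain or loss of signal is fitted against the DMSO negative control.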

[9] = read-out: TIMP metallopeptidase inhibitor 1 (TIMP1), TIMP1 (gene 7076); experiment: BSK_hDFCGF_TIMP1: BioMAP Diversity Plus: hDFCGF Assay for TIMP metallopeptidase inhibitor 1 (TIMP1) Biomarker Activity (AID 2283062); conditions: primary human foreskin fibroblasts; actives raise or lower the signal
How it was run: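 Bidirectional curve fitting against DMSO baseline yielded this endpoint, based on ELISA detection of TIMP-1 in primary human foreskin fibroblasts exposed to compound for 24 h.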

[10] = read-out: Monokine induced gamma interferon (MIG), CXCL9 (gene 4283); experiment: BSK_hDFCGF_MIG: BioMAP Diversity Plus: hDFCGF Assay for Monokine induced gamma interferon (MIG) Biomarker Activity (AID 2283063); conditions: primary human foreskin fibroblasts; actives raise or lower the signal
How it was run: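 Endpoint derived by bidirectional fitting relative to DMSO; MIG quantified via ELISA in primary human foreskin fibroblasts harvested 24 h after dosing.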

[11] = read-out: Matrix Metallopeptidase 1 (MMP1), MMP1 (gene 4312); experiment: BSK_hDFCGF_MMP1: BioMAP Diversity Plus: hDFCGF Assay for Matrix Metallopeptidase 1 (MMP1) Biomarker Activity (AID 2283064); conditions: primary human foreskin fibroblasts; actives raise or lower the signal
How it was run: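 hDFCGF primary fibroblasts (human foreskin); chemical added; 24 h; MMP1 by ELISA; bidirectional fit vs DMSO.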

[12] = read-out: Vascular cell adhesion molecule 1 (VCAM1), VCAM1 (gene 7412); experiment: BSK_hDFCGF_VCAM1: BioMAP Diversity Plus: hDFCGF Assay for Vascular cell adhesion molecule 1 (VCAM1) Biomarker Activity (AID 2283065); conditions: primary human foreskin fibroblasts; actives raise or lower the signal;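 on AC50: VCAM-1 protein level quantified by ELISA after 24 h chemical exposure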
How it was run: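 Measured after 24 h chemical treatment of primary human skin fibroblasts, VCAM-1 was detected by ELISA and concentration-response analysed in both directions versus DMSO vehicle.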

[13] = read-out: Plasminogen activator inhibitor-1 (PAI1), SERPINE1 (gene 5054); experiment: BSK_hDFCGF_PAI1: BioMAP Diversity Plus: hDFCGF Assay for Plasminogen activator inhibitor-1 (PAI1) Biomarker Activity (AID 2283066); conditions: primary human foreskin fibroblasts; actives raise or lower the signal
How it was run: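 Human foreskin fibroblasts in the hDFCGF system were dosed with compound for 24 h; PAI-1 was quantified by ELISA. Bidirectional curve fitting used DMSO as negative control and baseline.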

[14] = read-out: Interferon-gamma inducible Protein 10 (IP10), CXCL10 (gene 3627); experiment: BSK_KF3CT_IP10: BioMAP Diversity Plus: KF3CT Assay for Interferon-gamma inducible Protein 10 (IP10) Biomarker Activity (AID 2283068); conditions: primary human keratinocytes with fibroblasts; actives raise or lower the signal
How it was run: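 In a primary skin co-culture of keratinocytes and fibroblasts, IP-10 is quantified by ELISA at 24 h after dosing. SRB staining of parallel wells monitors overt toxicity. Curves are fitted both directions against DMSO.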

[15] = BSK_KF3CT_SRB: Viability Assessment in the BioMAP Diversity Plus: KF3CT Assay (AID 2283069); conditions: primary human keratinocytes with fibroblasts;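 further: total protein by sulforhodamine B staining as a cytotoxicity measure; fitted for both signal gain and loss against DMSO baseline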
How it was run: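 Keratinocytes co-cultured with foreskin fibroblasts (human primary); chemical added, 24 h; fix 10% TCA, stain 0.1% SRB, A560. Bidirectional fit vs DMSO.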

[16] = read-out: Interleukin-1 alpha (IL1a), IL1A (gene 3552); experiment: BSK_KF3CT_IL1a: BioMAP Diversity Plus: KF3CT Assay for Interleukin-1 alpha (IL1a) Biomarker Activity (AID 2283070); conditions: primary human keratinocytes with fibroblasts; actives raise or lower the signal
How it was run: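 Chemicals were dosed onto co-cultured human keratinocytes and foreskin fibroblasts, IL-1a was quantified by ELISA at 24 h, and activity was fitted in both directions relative to DMSO controls.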

[17] = read-out: TIMP metallopeptidase inhibitor 2 (TIMP2), TIMP2 (gene 7077); experiment: BSK_KF3CT_TIMP2: BioMAP Diversity Plus: KF3CT Assay for TIMP metallopeptidase inhibitor 2 (TIMP2) Biomarker Activity (AID 2283071); conditions: primary human keratinocytes with fibroblasts; actives raise or lower the signal
How it was run: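 Human primary keratinocyte/foreskin fibroblast co-culture dosed with chemical and sampled at 24 h. TIMP-2 levels quantified by ELISA; bidirectional fitting against DMSO negative control as baseline.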

[18] = BSK_hDFCGF_Proliferation: Cell Proliferation Assessment in the BioMAP Diversity Plus: hDFCGF Assay (AID 2283059); conditions: primary human foreskin fibroblasts;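 further: curves fitted for both rise and fall of signal versus DMSO baseline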
How it was run: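 Primary human foreskin fibroblasts, sub-confluent; […]; 10% TCA fix, 0.1% SRB stain, A560 total protein. Gain/loss fitted bidirectionally vs DMSO control.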

[19] = read-out: Intercellular Adhesion Molecule 1 (ICAM1), ICAM1 (gene 3383); experiment: BSK_KF3CT_ICAM1: BioMAP Diversity Plus: KF3CT Assay for Intercellular Adhesion Molecule 1 (ICAM1) Biomarker Activity (AID 2283067); conditions: primary human keratinocytes with fibroblasts; actives raise or lower the signal
How it was run: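 Bidirectional curve fitting against a DMSO baseline was applied to ICAM-1 ELISA signal from primary human skin co-cultures harvested 24 h after treatment, with SRB staining of parallel wells for overt cytotoxicity.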

[20] = read-out: Transforming growth factor beta 1 (TGFb1), TGFB1 (gene 7040); experiment: BSK_KF3CT_TGFb1: BioMAP Diversity Plus: KF3CT Assay for Transforming growth factor beta 1 (TGFb1) Biomarker Activity (AID 2283072); conditions: primary human keratinocytes with fibroblasts; actives raise or lower the signal
How it was run: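 Human keratinocyte plus foreskin fibroblast primary co-culture, dosed with chemical for 24 h. TGF-b1 quantified by ELISA. Activity fitted bidirectionally against DMSO negative control as baseline.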

Measured: AC50

S=C(S)NCCNC(=S)S.[Mn+2].[S-]C([S-])=NCCN=C([S-])[S-].[Zn+2]
active: [1] 10.4 µM | [7] 1.41 µM | [12] 5.37 µM and 12.4 µM
inactive: [1] | [2] | [3] | [4] | [5] | [6] | [7] | [8] | [9] | [10] | [11] | [12] | [13] | [14] | [15] | [16] | [17]

CCOC(=O)NCCOc1ccc(Oc2ccccc2)cc1
active: [4] 12.6 µM | [18] 24.7 µM | [7] 23.1 µM
not listed: [20]
inactive: all other assays above

C#CCOC(=O)[C@@H](C)Oc1ccc(Oc2ncc(Cl)cc2F)cc1
active: [18] 14.9 µM
inactive: all other assays above

OB(O)O
inactive: all assays above

CCCN(CCC)C(=O)SCC
active: [14] 36.1 µM
inactive: [1] | [2] | [3] | [4] | [5] | [6] | [18] | [7] | [8] | [9] | [10] | [11] | [12] | [13] | [14] | [15] | [16] | [17]

COC(=O)c1ccccc1C(=O)O
active: [1] 31.5 µM | [9] 6.58 µM | [14] 10.4 µM
inactive: all other assays above
